# In all, about 50,000 compounds went through this assay and about 800 (1.6%) showed an effect of 50% or more. Only a selection was taken, and strong results are over-represented in it overall.
# Target: Bcl-2-like protein 10 (Homo sapiens) (UniProt Q9HD36)
# Assay: TR3 peptide-Bcl-B binding displacers, biochemical primary FP assay, phenotype converters (AID 1240);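 also: 0% = Bcl-B with tracer peptide and DMSO and 100% = tracer peptide lacking Bcl-B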
# Conditions: GST-Bcl-B / FITC-TR3 peptide fluorescence polarization; stronger effect = higher value; compound at 3.75 mg/L
# Sequence of Bcl-2-like protein 10 (Homo sapiens) (Q9HD36 whole entry, looked up): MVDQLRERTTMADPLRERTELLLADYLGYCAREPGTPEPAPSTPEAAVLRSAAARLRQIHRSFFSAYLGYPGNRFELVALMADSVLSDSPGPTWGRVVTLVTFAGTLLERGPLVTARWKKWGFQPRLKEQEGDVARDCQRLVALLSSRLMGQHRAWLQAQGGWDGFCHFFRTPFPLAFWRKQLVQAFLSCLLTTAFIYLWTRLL
row,SMILES,displacement
1,CCCC(C)NC(=O)c1ccc(Cl)c([N+](=O)[O-])c1 (centres undefined),-0.1%
2,CCOC(=O)/C(C#N)=C\c1c(C)c(C)c(/C=C(/C#N)C(=O)OCC)c(C)c1C,7.7%
3,CCOC(=O)C1=C(O)CSC1=Nc1ccc([N+](=O)[O-])cc1,112%
4,O=C(NC1CCCCC1)c1ccc2nc3ccccc3nc2c1,81.5%
5,Cc1ccc2c(c1)NC(c1ccccc1)C1=C(CC(C)(C)CC1=O)N2 (centres undefined),-3.1%
6,CC1CC(C)CN(C(=O)c2ccc(Cl)cc2Cl)C1 (centres undefined),-3.8%
7,CCOC(=O)c1ccccc1NC(=O)CN(c1ccc(Br)cc1)S(C)(=O)=O,-5%
8,O=C1Nc2ccc(Br)c3cccc1c23,15.9%
9,COc1c(Cl)ccc(Cl)c1C(=O)Nc1ccc(I)cc1,-9.5%
10,COc1ccc(C2=N/C(=C/c3ccc(F)cc3)C(=O)N2c2ccc(O)cc2)cc1,9%
11,CC(=O)c1ccc(NC(=O)c2cnccn2)cc1,37.3%
12,COC(=O)c1c(NC(=O)c2ccco2)sc2c1CCC(C)C2 (centres undefined),0.1%
13,COC(=O)C(C)N(C(=O)c1ccc(C(=O)c2ccccc2)cc1)c1c(C)cccc1C (centres undefined),10.7%
14,CCOC(=O)C1=C(c2ccccc2)N=c2s/c(=C\c3ccco3)c(=O)n2C1c1cccc(OC)c1OC (centres undefined),76.4%
15,Cc1cc(C(=O)NC2CCSC2=O)ccc1[N+](=O)[O-] (centres undefined),-2.7%
16,CCn1cc(/C=C2\C(=O)NC(=O)N(c3ccccc3)C2=O)c2ccccc21,25.2%
17,CCc1ccc(/C=C(/C#N)c2nc(-c3ccc(Br)cc3)cs2)cc1,-3.5%
18,CC(C)(C)NC(=O)c1ccccc1N(Cc1ccccc1)S(=O)(=O)c1ccccc1,-1.7%
19,COC(=O)c1cc(Nc2nc3ccccc3nc2NS(=O)(=O)c2ccccc2)ccc1Cl,158%
20,COc1ccc(-n2nnnc2C(Cl)(Cl)c2nnnn2-c2ccc(OC)cc2)cc1,5.8%
21,Cc1cc(C)c2oc(-c3ccc(NC(=O)COc4ccccc4[N+](=O)[O-])cc3)nc2c1,89.3%
22,O=C(Nc1ccc(NC(=O)c2ccc(-c3ccc(Cl)cc3Cl)o2)cc1)c1ccccc1,83.5%
23,COc1ccc(-c2cc(C(=O)Nc3ccccc3F)c3ccccc3n2)c(OC)c1,82.3%
24,O=C1C(=O)N(c2nncs2)C(c2cccc(Br)c2)/C1=C(\O)c1ccc(F)cc1 (centres undefined),16.6%
25,CC(=O)/C=C/c1oc2ccc([N+](=O)[O-])cc2c1-c1ccc(C)o1,80.9%

row,SMILES,displacement
1,CCOC(=O)C1=C(C)N=c2s/c(=C\c3ccc(OC)cc3)c(=O)n2C1c1ccc(Cl)cc1 (centres undefined),18.8%
2,COc1cccc(NC(=O)CCCN2C(=O)c3cccc4cccc(c34)C2=O)c1,6.9%
3,O=c1oc(-c2ccccc2Cl)nc2ccc(-c3ccc4nc(-c5ccccc5Cl)oc(=O)c4c3)cc12,11.6%
4,Cc1c(C(=O)NCCc2ccccc2)cccc1[N+](=O)[O-],-8%
5,COc1ccc(NC(=O)c2ccc(S(=O)(=O)N3CCOCC3)cc2)c2ccccc12,-8.9%
6,S=c1n(CN2CCOCC2)nnn1-c1ccccc1,-5.3%
7,O=c1oc2c(CN3CCOCC3)c(O)ccc2cc1-c1nc2ccccc2[nH]1,139%
8,CC1=C(C#N)c2nc(N)c(C#N)c(C)c2/C1=C\c1cc([N+](=O)[O-])ccc1Cl,0.6%
9,COc1ccc(N2C(=O)C3C4C=CC(C5CC45)C3C2=O)c([N+](=O)[O-])c1 (centres undefined),12.7%
10,COc1ccc(N(CC(=O)NCc2ccccc2)S(=O)(=O)c2ccc(C)cc2)cc1,-1.4%
11,CC1(C)Nc2ccccc2N(Cc2ccc(Cl)c(Cl)c2)C1=O,-7.9%
12,CN1C(=O)NC(=O)/C(=C\c2cc(Cl)c(OCC(=O)O)c(Cl)c2)C1=O,-3.5%
13,COc1cccc(OCCOc2c(Cl)cc(/C=c3\sc4nc5ccccc5n4c3=O)cc2OC)c1,92.6%
14,COc1cc(/C=C2\C(=O)NN(c3ccccc3)C2=O)ccc1OCc1ccccc1F,8.9%
15,CCC(=O)Nc1ccc(O)c(-c2nc3cc(C)c(C)cc3o2)c1,-7%
16,CCOc1ccc(Nc2ccc3noc4c3c2C(=O)c2ccccc2-4)cc1,-2%
17,COc1ccc(N2CC(C(=O)N/N=C/c3cccs3)CC2=O)cc1 (centres undefined),65%
18,CCOC(=O)c1conc1-c1ccc(SC)cc1,6.5%
19,N#C/C(=C\c1ccc(Cl)cc1)c1nn(CCO)c(N)c1C#N,11.2%
20,COc1ccccc1/C=C1\C=C(c2ccc(Cl)cc2)OC1=O,9.6%
21,O=C(CSCC(=O)Nc1ccccc1)NCc1ccco1,-20.8%
22,O=C(Nc1ccc(Cl)cc1)Nc1ccc([N+](=O)[O-])cc1Br,3.9%
23,C=CCn1c(SCCC)nc2sc3c(c2c1=O)CCc1ccccc1-3,0.4%
24,CCc1ccc(NC(=O)C2CC(=O)N=C(N)S2)cc1 (centres undefined),-2.4%
25,COc1cc(/C=C2/SC(=S)N(C)C2=O)ccc1OCc1ccc(Br)cc1,88.9%

row,SMILES,displacement
1,CC(C)CN1C(=O)/C(=C/c2ccccc2F)SC1=S,10.4%
2,Cc1ccc(NC(=O)CN(c2ccc(C(C)C)cc2)S(=O)(=O)c2ccccc2)c(C)c1,5.6%
3,Cc1ccsc1/C=C(\C#N)c1nc(-c2cccc([N+](=O)[O-])c2)cs1,147%
4,N#C/C(=C\c1cccs1)c1nc(-c2ccc(Cl)cc2Cl)cs1,129%
5,CCOC(=O)C1=C(O)/C(=C/c2ccc(N(C)C)cc2)SC1=Nc1ccc([N+](=O)[O-])cc1,15.5%
6,Oc1c(Br)cc2oc3c(c2c1/C=N/c1ncn[nH]1)CCCC3,8.5%
7,CCOC(=O)C1=C(C)N=c2s/c(=C\c3ccc(C(C)=O)cc3)c(=O)n2C1c1ccccc1 (centres undefined),76.2%
8,O=C1c2ccccc2C(=O)N1c1ncc(Cc2cccc(C(F)(F)F)c2)s1,-5.8%
9,O=c1c2c(nc3cc(-c4cccc(Cl)c4)[nH]n13)CCS2,34.8%
10,Cc1ccc(C(=O)Nc2cccc3ccccc23)o1,16.6%
11,Cc1ccc(/C=C2\SC(=Nc3ccc(F)cc3)NC2=O)o1,101%
12,CCOC(=O)C1=C(C)N=c2s/c(=C\c3ccc(OC)c(O)c3)c(=O)n2C1c1ccc(Cl)cc1 (centres undefined),-5.3%
13,Cc1ccc(-c2nc(-c3cc4cc([N+](=O)[O-])c(O)cc4oc3=O)cs2)cc1,-4.8%
14,Cc1cc(C)c(-c2nn(-c3ccccc3)cc2C=O)c(C)c1,10.9%
15,CS(=O)(=O)N(CC(=O)Nc1cccc(Br)c1)c1ccc(Oc2ccccc2)cc1,1.9%
16,Cc1c(/C=C/c2nc3ccccc3c(=O)n2C)c2ccccc2n1C,3%
17,CC1=NN(c2ccc(C(=O)O)cc2)C(=O)/C1=C\c1ccc(O)cc1,-50.5%
18,CCOc1ccc2ccc(OCC)c(/C=C3/SC(=S)NC3=O)c2c1,-0.8%
19,COc1cc(OC)c([N+](=O)[O-])cc1/C=C1/C(=O)NC(=O)N(c2ccc(Br)cc2)C1=O,8.8%
20,Cc1cccnc1NC(=O)c1cc2c(ccc3ccccc32)oc1=O,93%
21,O=C1c2[nH]nc(-c3ccccc3)c2C(c2ccccc2F)N1c1ccccc1 (centres undefined),-3.9%
22,OCCCc1nc2ccccc2n1Cc1ccccc1,2.4%
23,Cc1ccc2nc(SCc3ccc([N+](=O)[O-])cc3)nc(C)c2c1,-7.5%
24,C=CCn1c(O)c(C2=c3cc(Cl)ccc3=NC2=O)sc1=S,-14.2%
25,COC(=O)C1=C(C(=O)OC)C2(OC1c1cccc(F)c1)C(=O)c1ccccc1C2=O (centres undefined),-0.3%

row,SMILES,displacement
1,COc1ccc(NC(=O)c2ccc(OC)c(OC)c2)cc1Cl,20.4%
2,S=C1NC(c2ccccc2)=NCN1c1ccccc1,1.8%
3,O=C(/C=C/c1ccc(-c2ccccc2Cl)o1)c1ccc(F)cc1,6.5%
4,CC1=C(C(=O)Nc2ccccc2C)C(c2ccc(F)cc2)NC(=O)N1 (centres undefined),16.2%
5,CCN(CC)CCN1C(=O)C(O)=C(C(=O)/C=C/c2ccccc2)C1c1ccccc1[N+](=O)[O-] (centres undefined),3.2%
6,CN(C)CCCNC(=O)c1ccc2sc3cc(=O)c(N)cc-3nc2c1,44.6%
7,CC(=O)n1cc(Nc2ccccc2C(=O)O)c2ccccc21,-3%
8,COC(=O)C1=C(C)NC2=C(C(=O)CC(C)(C)C2)C1c1ccc(OC)cc1OC (centres undefined),11.9%
9,CCOc1c(Br)cc(/C=C2/C(=O)N(c3ccccc3)N=C2C)cc1OC,-0.6%
10,CN1CCN(Cc2c(O)ccc3cc(-c4nc5ccccc5s4)c(=O)oc23)CC1,121%
11,O=C(NN1C(=O)/C(=C\c2ccccn2)SC1=S)c1ccccc1,-15.1%
12,CCCCc1ccc(-c2csc(/C(C#N)=C/c3ccc(O)c(OC)c3)n2)cc1,2.4%
13,Nc1n[nH]c(N)c1N=Nc1cccc(C(F)(F)F)c1,-2.4%
14,O=C(Oc1cccc(-c2cnc3ccccc3n2)c1)c1cccc(S(=O)(=O)N2CCOCC2)c1,225%
15,O=C(Nc1ccc(-c2nc3ncccc3o2)cc1)c1ccc(-c2ccc(Br)cc2)o1,88.1%
16,O=C(CSc1nc2ccccc2s1)Nc1nc2ccccc2s1,7.4%
17,O=C(CSc1nc2ccccc2s1)Nc1ncccn1,57.1%
18,Cc1cc(/C=C2/SC(=S)NC2=O)c(-c2ccccc2)n1-c1ccccc1,0.7%
19,O=C(O)c1cc(C(=O)O)cc(N2C(=O)c3ccc(Oc4cccc([N+](=O)[O-])c4)cc3C2=O)c1,3.2%
20,Cc1cc(NC(=O)c2cccc(F)c2)ccc1NC(=O)c1ccccc1,-3.3%
21,CCN(CC)c1ccc(NC(=O)COc2ccc(OC)cc2)cc1,-5%
22,CC1CC(C)CN(S(=O)(=O)c2ccc(F)cc2)C1 (centres undefined),-9%
23,N#C/C(=C/c1ccc(-c2ccc(S(N)(=O)=O)cc2)o1)C(=O)Nc1ccccc1,-0.4%
24,CCOC(=O)C1=C(O)/C(=C/c2ccc(Cl)cc2)SC1=Nc1cccc2ccccc12,-11.7%
